Screening data (PubChem BioAssay)
HSV augment – increases HSV replication in cells. HSV replication augmentation in cells, fold increase. maximum fold increase. 220,000 compounds, 0.005% hits. AID 1956; in the data active means maximum fold increase above about 1.5; inconclusive means no clear call, values can overlap the other calls; tested in PC3 cells
Ins promoter up – MIN6 insulin promoter up-regulation. MIN6 insulin promoter-GFP reporter, high-content imaging; hits give high values. z-score at 5 µM. 190,000 compounds, 0.3% hits;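 active means z-score above 3 at 5 µM with at least 500 cells counted in the well; inconclusive means wells under 500 cells, flagged as cytotoxic or low count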
Insulin prom inh – TRM-6 insulin promoter activity inhibition; TRM-6 cells (human fetal islet line), insulin promoter-eGFP reporter, imaging; reporter expression induced with tamoxifen; inhibition, % at 2 µM; 130,000 compounds, 0.9% hits; AID 1273;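 active means inhibition above the mean plus 3 SD, with well images judged a real hit on visual review, cut at about 60% in these data, passing the limit was not always enough; inconclusive means inhibition over the cutoff but images rejected on review; inactive means inhibition not above the cutoff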
ROMK primary – modulators of human ROMK potassium channel; Tet-inducible ROMK, thallium flux fluorescence; actives lie on both sides; 130,000 compounds, 2% hits; AID 1918; B-score at 10 µM;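 active means signal ratio slope over the read window, or its plate-corrected B-score, at least 3 SD from the plate mean, either direction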;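 further: B-score of the F/F0 ratio slope over 7 to 12 s after thallium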
Target sequence (P48048 whole entry, looked up): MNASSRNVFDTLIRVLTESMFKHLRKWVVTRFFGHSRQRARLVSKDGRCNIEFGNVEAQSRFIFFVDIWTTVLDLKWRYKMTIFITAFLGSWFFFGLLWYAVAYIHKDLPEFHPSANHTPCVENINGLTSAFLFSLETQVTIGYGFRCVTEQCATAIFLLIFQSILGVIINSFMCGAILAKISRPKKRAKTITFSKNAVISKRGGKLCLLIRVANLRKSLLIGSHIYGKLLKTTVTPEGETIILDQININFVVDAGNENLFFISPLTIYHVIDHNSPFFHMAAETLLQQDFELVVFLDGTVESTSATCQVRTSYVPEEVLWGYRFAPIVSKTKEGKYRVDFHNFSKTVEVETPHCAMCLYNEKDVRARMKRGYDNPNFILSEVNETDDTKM
Tb hexokinase – blocks Trypanosoma brucei hexokinase 1 activity; 220,000 compounds, 0.11% hits; inhibition, % at 10 µM; recombinant TbHK1, G6PDH-coupled NADH A340;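 active means inhibition of 50% or more in the single-dose primary screen; inactive means inhibition below 50%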
ROMK retest – confirmation of human ROMK potassium channel modulators; shares compounds with ROMK primary; ROMK thallium flux, fluorescence ratio; hits give low values; normalized thallium flux (F/F0 slope) at 10 µM; 3,000 compounds, 54% hits;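 active means Flux at 10 µM at least 3 SD below or above vehicle control mean in one or both replicates; inconclusive means no clear call, values can overlap the other calls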
* = called active by the depositor; i = inactive; u = inconclusive; x = not tested or not shown. Only a selection was taken, and hits are over-represented in it overall.

SMILES	HSV augment	Ins promoter up	Insulin prom inh	ROMK primary	Tb hexokinase	ROMK retest
Cc1cc(C)nc(/N=C(\N)Nc2ccc(OCc3ccccc3)cc2)n1	i	-4	x	-0.69	14	x
CCCCNc1c2c(nc3c(-c4ccccc4)c(C)nn13)CCC2	i	x	-4	-1.1	-14	x
CC1CCCC(C)N1C(=O)COC(=O)c1ccc2c(c1)OCO2 (stereo not given)	i	0.19	x	-0.97	6	x
Cc1ccccc1NC(=O)COC(=O)c1ccc(S(C)(=O)=O)c([N+](=O)[O-])c1	i	-0.27	-29	-3.5*	-1	u
CCCOc1ccc(C2C(C(=O)OC)=CN(CCOC)C=C2C(=O)OC)cc1	i	0.55	17	x	-4	x
c1ccc(-n2nnnc2Cc2nnnn2-c2ccccc2)cc1	i	-0.62	x	0.56	6	x
CC(c1ccon1)N(C)Cc1cn(C)nc1-c1cccc(Cl)c1 (stereo not given)	i	0.84	x	0.4	-14	x
CCOc1ccccc1CN1CCN(CC2=Cc3cc(OC)ccc3OC2)CC1CCO (stereo not given)	i	-0.15	x	x	-14	0.067*
CC(=O)N1CCC2(CC1)CC(=O)c1cc(OCC(=O)N3CCOCC3)ccc1O2	i	0.01	6	0.26	-4	x
COc1cccc(NC(=O)N2CCN(c3nc(-c4cccc(OC)c4)cs3)CC2)c1	i	-0.39	x	x	-9	0.068*
O=C(CSc1nnc(Cn2c(=O)sc3ccccc32)n1CCc1ccccc1)N1CCCC1	x	-0.14	x	x	2	0.078
CCOC(=O)C(=Cc1cc(=O)c(OC)co1)C(=O)OCC	i	u	-7	-4.1*	2	0.048*
O=C(Cn1nnc(-c2ccccc2)n1)N/N=C/c1ccco1	i	-1.8	x	-12*	-3	0.072
O=C1Nc2ccccc2/C1=C/c1cccnc1	i	-0.02	-133	-1.8	-16	x
c1ccc(-c2csc3ncnc(NCc4ccccn4)c23)cc1	i	-1.3	x	x	-8	0.056*
CCOCc1nnc(NC(=O)c2c(OC)cccc2OC)s1	i	0.74	32	3.3*	-6	u
COc1ccccc1-n1c(SCC(=O)N2CCc3ccccc32)nc2c(c1=O)SCC2	i	x	x	x	-15	0.058*
COc1ccccc1N1CCN(CCCCCCOc2ccc(F)cc2)CC1	i	-0.16	-29	-4.5*	-2	0.038*
OC(CNCc1ccccc1)COCc1ccc(Cl)cc1 (stereo not given)	i	x	-50	-1.9	4	x
COc1ccc(C2C(C#N)=C(N)OC(C(C)(C)C)=C2C#N)cc1OC (stereo not given)	i	-0.15	x	-2.3*	-18	0.068*
CCCCCC[N+](C)(C)CC/C=C1/c2ccccc2Sc2ccc(Cl)cc21	i	-1.7	x	x	14	0.045*
CC(C)(C)c1ccc(C(=O)O)c(C(=O)c2ccccc2)c1	i	-0.59	x	0.57	-11	x
COc1ccc(C(=O)C2CCCN(S(=O)(=O)c3cccnc3)C2)c(C)c1 (stereo not given)	i	-0.78	x	-8.6*	-1	0.075
CCOc1ncccc1C(=O)OCC(=O)c1ccccc1Br	i	-0.33	-33	0.42	2	x
CCN1CCc2c(sc(NC(=S)NC(=O)c3ccc(Cl)cc3)c2C(N)=O)C1	u	x	x	x	-30	x
SMILES	HSV augment	Ins promoter up	Insulin prom inh	ROMK primary	Tb hexokinase	ROMK retest
CCCC(C)C(=O)OCC(=O)Nc1ccc(Br)cc1 (stereo not given)	i	-0.23	41	0.16	1	x
COC(=O)CCn1c(C)cc(C(=O)COc2ccccc2C(N)=O)c1C	i	0.17	0	-5.4*	-3	u
CCCC(C(=O)NCc1ccco1)N(C(=O)CNS(=O)(=O)c1ccccc1)c1ccccc1OC (stereo not given)	i	-0.12	x	-4.2*	7	0.058*
C#CCOCCOCCOCCNc1nc(N2CCN(C(=O)[C@H](Cc3ccc(O)cc3)n3cc(CCO)nn3)CC2)nc(N2CCN(C(=O)[C@H](Cc3ccc(O)cc3)n3cc(CCO)nn3)CC2)n1	x	-0.37	24	-0.033	-2	x
COc1ccc2[nH]c(=O)c(CN(CC3CCCO3)C(=O)Nc3ccc(F)cc3)cc2c1 (stereo not given)	i	1.8	-25	x	-23	0.061*
Cc1cccc[n+]1CCCCCCCCCC[n+]1ccccc1C	i	-0.18	19	0.31	-1	x
CCOC(=O)c1n[nH]c2ccccc12	x	-0.03	-11	2.2*	0	0.073
Cc1[nH]n(-c2ccc(C(=O)O)cc2)c(=O)c1CCO	i	0.23	-127	3.8*	1	0.081
O=C(Nc1ccc(Oc2ccc(NC(=O)Nc3ccccc3Cl)cc2)cc1)Nc1ccccc1Cl	i	0.24	x	x	-13	x
CC/C(=C\c1oc2cc3ccccc3cc2[n+]1CC)Nc1ccccc1	i	-2.7	x	x	-12	0.055*
O=C(ON=C1CCN(c2ccc([N+](=O)[O-])cc2)CC1)c1ccccc1	x	0.28	x	x	-1	0.067*
CN1CCN(Cc2c(O)ccc3occ(C(=O)c4ccccc4)c23)CC1	i	0.52	x	x	-2	x
Cc1ccc(C(C[N+](=O)[O-])n2nc(C)cc2C)cc1 (stereo not given)	i	-0.24	18	-2.4	-4	0.059*
